Here are results for 14 molecules from PubChem BioAssay.

Calls of active or inactive are those of the source.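 The calls were made as follows, unless noted: active = inhibition at or above 50% at 10 µM; inactive = inhibition below 50%.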

The nature of test [1]: inhibitors of TNFa-induced NFkB p65 translocation, primary screen, imaging, HUVEC, MLSMR starter and 10KST1 sets (AID 438;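 active = inhibition above 20% together with a positive visual image hit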;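 also: compound added about 3h40 before a 20 min TNFalpha stimulation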;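 as to inhibition: signal is the nuclear over cytoplasmic p65 intensity ratio per well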). As to conditions: HUVEC TNFa-induced p65 nuclear translocation; cell count: measured here: nuclei count (cytotoxicity indicator), at 2.08 µM; inhibition: at 2 µM, stronger effect = higher value, 0% TNFa-plus-vehicle, 100% no-TNFa wells.
Test [2] can be described thus: reduction of polyQ htt aggregates in cells – imaging, exon1htt(103Q)mCFP cells, high-content imaging, primary screen (AID 483;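 active = visual image review flags a hit and inhibition of aggregation exceeds 20%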;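 also: compound exposure lasted 3 days before fixation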;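 as to nuclei count: percent of the per-plate median nuclei count of sample wells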). As to conditions: exon1htt(103Q)mCFP cell line, aggregate imaging, at 2 µM; inhibition of aggregation: stronger effect = higher value; nuclei count: measured here: cell count, toxicity.
The nature of test [3]: endothelial E-selectin expression blockers – imaging, HUVEC, immunofluorescence, MLSMR starter and 10KST1 sets, primary screen (AID 487;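 active = visually confirmed hit in the image check and inhibition above 20%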;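 as to inhibition: signal is fraction of cell area covered by stained E-selectin grains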;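 as to nuclei count: 100% = median nuclei count of all wells on the same plate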). As to conditions: HUVEC TNFalpha-induced E-selectin immunofluorescence imaging, at 2 µM; inhibition: stronger effect = higher value; nuclei count: measured here: cell number, toxicity.
Test [4] has as its target Voltage-gated potassium channel subunit beta-2 (Rattus norvegicus) (UniProt P62483). Kind of test: inhibitors of rat Kvbeta2 reductase activity – biochemical, NADPH fluorescence, primary screen (AID 622;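 active = fluorescence slope higher than the sample average by over 3 SD, cut at about -0.22 in these data, passing the limit was not always enough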;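 also: slope of raw intensity against log time taken from 70 to 1610 s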). As to conditions: recombinant KvBeta, 4-cyanobenzaldehyde reduction, at 10 µM, stronger effect = higher value.
The target is the same in test [5]. Description: enhancers of rat Kvbeta2 NADPH turnover – biochemical, NADPH fluorescence, primary screen (AID 623;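 active = NADPH fluorescence slope more negative than the mean of all samples by about 3 SD, 99.7% confidence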;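 also: fluorescence intensity change per second fitted from 20 to 320 s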). As to conditions: Recombinant KvBeta, NADPH fluorescence decrease slope, 10 min; at 10 µM; stronger effect = lower value.
Test [6] addresses Alpha-2C adrenergic receptor (Homo sapiens) (UniProt P18825). Kind of test: compounds altering alpha2C-coupled GIRK flux – cell-based, HEK293 alpha2C/GIRK1/2, thallium flux, primary screen (AID 624;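 active = fluorescence slope after compound addition differing from the mean of all screened samples at 99.7% confidence, in either direction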;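 also: slope of fluorescence ratio to pre-addition baseline per second over 15 to 24 s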). As to conditions: thallium flux BTC fluorescence, at 10 µM, actives lie on both sides.
Test [7] in a line: blockers of RIG-like receptor reporter activation – cell-based, Sendai virus stimulus, luciferase, 10K MLSCN set, TLR/RLR signaling modifier project, primary screen (AID 602276).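 Also: firefly luciferase from ISG56 promoter only with Renilla not read in this screen; 0% = Sendai virus plus DMSO and 100% = medium plus DMSO without virus.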 As to conditions: HEK293 RL24 IRF3 luciferase reporter, at 10 µM, stronger effect = higher value. Background: In a reporter assay the amount or activity of a reporter protein is the signal.
A short description of test [8]: TLR3 IRF3 reporter activation blockers – cell-based, poly I:C stimulus, luciferase, 10K MLSCN set, primary screen (AID 602277;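 active = inhibition of the reporter signal at or above 50%; inactive = inhibition below 50%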). As to conditions: HEK293-TLR3 RL24 IRF3 luciferase reporter, at 10 µM, stronger effect = higher value.

Sequence of Alpha-2C adrenergic receptor (Homo sapiens) (P18825 whole entry, looked up): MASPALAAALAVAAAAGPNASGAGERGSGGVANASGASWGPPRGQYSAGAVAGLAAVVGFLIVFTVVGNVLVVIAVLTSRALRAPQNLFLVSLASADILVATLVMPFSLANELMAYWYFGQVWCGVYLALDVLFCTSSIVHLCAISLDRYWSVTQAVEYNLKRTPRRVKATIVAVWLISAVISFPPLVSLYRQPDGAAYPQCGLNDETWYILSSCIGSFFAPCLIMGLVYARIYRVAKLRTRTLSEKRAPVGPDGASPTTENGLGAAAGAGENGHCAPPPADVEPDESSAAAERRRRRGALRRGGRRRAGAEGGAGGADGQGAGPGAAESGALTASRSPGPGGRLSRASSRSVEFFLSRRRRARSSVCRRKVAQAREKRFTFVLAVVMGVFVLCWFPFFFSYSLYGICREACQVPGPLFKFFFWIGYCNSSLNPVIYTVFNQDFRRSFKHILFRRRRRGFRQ
Sequence of Voltage-gated potassium channel subunit beta-2 (Rattus norvegicus) (P62483 whole entry, looked up): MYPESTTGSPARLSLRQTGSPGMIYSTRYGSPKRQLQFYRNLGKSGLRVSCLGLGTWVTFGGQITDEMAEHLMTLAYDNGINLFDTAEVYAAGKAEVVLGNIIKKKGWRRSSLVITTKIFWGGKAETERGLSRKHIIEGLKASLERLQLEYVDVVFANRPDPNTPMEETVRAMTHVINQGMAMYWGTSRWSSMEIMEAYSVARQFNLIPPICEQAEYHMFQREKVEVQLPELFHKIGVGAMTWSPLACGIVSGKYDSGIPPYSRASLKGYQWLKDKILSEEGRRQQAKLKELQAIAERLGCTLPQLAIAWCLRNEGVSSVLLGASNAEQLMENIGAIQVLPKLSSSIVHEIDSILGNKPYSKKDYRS

On to `CCc1ccc(NC(=O)CSc2nnc(Cc3cccn3C)n2-c2ccc(OC)cc2)cc1`, for which the cell count in test [1] came to 891. Also, the inhibition (usually the relative decrease from the control value, in per cent) in test [1] was 7.4% (inactive); in test [3], -54.1% (inactive); in test [7], 20.1% (inactive); in test [8], 23.6% (inactive). The inhibition of aggregation in test [2] was -2.2% (inactive). For the same molecule, the nuclei count is 111% in test [2] and 117% in test [3]. Also, the fluorescence slope in test [4] is -0.609 (inactive). For the same molecule, in test [5], the NADPH fluorescence slope was 1.4e-05 (inactive). Moreover, the slope in test [6] is 0.00529 (inactive).

On to `O=C(CN1C(=O)NC2(CCCCC2)C1=O)Nc1ccc(S(=O)(=O)N2CCOCC2)cc1`, for which the cell count in test [1] came to 460. In addition, the inhibition is 5.2% (inactive) in test [1], 29.7% (inactive) in test [3], 9.77% (inactive) in test [7] and 34.3% (inactive) in test [8]. For the same molecule, the inhibition of aggregation in test [2] was -2.3% (inactive). Further, the nuclei count was 93.7% in test [2] and 96.2% in test [3]. The fluorescence slope in test [4] is -0.49 (inactive). For the same molecule, the NADPH fluorescence slope in test [5] was -7.9e-06 (inactive). Besides, the slope in test [6] is 0.00589 (inactive).

For the molecule `O=C(OCC(=O)N1CCC(Cc2ccccc2)CC1)c1ccc[nH]c1=O`, the cell count in test [1] worked out at 496. Further, the inhibition in test [1] was -25.6% (inactive); in test [3] it was -41.6% (inactive); in test [7], 3.7% (inactive); in test [8], 6.66% (inactive). Besides, the inhibition of aggregation in test [2] was -14.9% (inactive). For the same molecule, the nuclei count came out at 107% in test [2] and 88.7% in test [3]. In test [4], the fluorescence slope is -0.341 (inactive). The NADPH fluorescence slope in test [5] was -9.5e-06 (inactive). The slope in test [6] was 0.00527 (inactive).

As to `O=C(CSc1nnc(-c2ccco2)n1-c1ccccc1)N1CCN(C(=O)c2ccco2)CC1`, the cell count in test [1] was determined as 537. For the same molecule, the inhibition in test [1] was -7.8% (inactive); in test [3], 0.8% (inactive); in test [7], 11.5% (inactive); in test [8], 31.2% (inactive). Also, the inhibition of aggregation in test [2] was 27.8% (active). The results for the nuclei count in test [2] and in test [3] were 59.4% and 116%, respectively. In addition, in test [4], the fluorescence slope was -0.474 (inactive). In test [5], the NADPH fluorescence slope is -1.7e-05 (inactive). Moreover, in test [6], the slope is 0.00672 (inactive).

Take `CC1=C(C(=O)OCc2ccccc2)C(c2ccco2)n2ncnc2N1` (centres undefined): in test [1], the cell count turned out to be 811. Also, the inhibition is -2.8% (inactive) in test [1], -31.8% (inactive) in test [3], 9.4% (inactive) in test [7] and 25.1% (inactive) in test [8]. In addition, the inhibition of aggregation in test [2] was 7% (inactive). Besides, the values for the nuclei count in test [2] and in test [3] were 117% and 109%, respectively. Besides, the fluorescence slope in test [4] was -0.595 (inactive). The NADPH fluorescence slope in test [5] is 4.7e-06 (inactive). The slope in test [6] is 0.00658 (inactive).

With `CN(CC(=O)N1CCCc2c1c(=O)oc1ccc(O)cc21)Cc1ccccc1`, the cell count in test [1] turned out to be 418. Besides, the inhibition in test [1] was 5.7% (inactive); in test [3], -85.3% (inactive); in test [7], 11.5% (inactive); in test [8], 27.4% (inactive). Moreover, the inhibition of aggregation in test [2] was -21% (inactive). In addition, the nuclei count came to 97.1% in test [2] and 117% in test [3]. In test [4], the fluorescence slope is -0.258 (inactive). Further, the NADPH fluorescence slope in test [5] was -4.5e-05 (inactive). Also, in test [6], the slope is 0.00473 (inactive).

Turning to `COc1ccc2c(c1)OC(O)(C(F)F)CC2=O` (centres undefined), the cell count in test [1] is 406. Besides, the inhibition was 1.5% (inactive) in test [1], -205% (inactive) in test [3], 6.89% (inactive) in test [7] and 28.4% (inactive) in test [8]. The inhibition of aggregation in test [2] is 5.7% (inactive). For the same molecule, the nuclei count in test [2] amounted to 91.2%; in test [3], 96.2%. Further, in test [4], the fluorescence slope was -0.398 (inactive). Also, the NADPH fluorescence slope in test [5] is 2.1e-05 (inactive). In addition, in test [6], the slope is 0.00381 (inactive).

As for `COc1ccc(-c2ccc(=O)n(Cc3cc(=O)n4ccccc4n3)n2)cc1`, in test [1], the cell count turned out to be 789. Besides, the inhibition is -6.4% (inactive) in test [1], -101% (inactive) in test [3], 7.67% (inactive) in test [7] and 12.2% (inactive) in test [8]. The inhibition of aggregation in test [2] was -19.1% (inactive). Moreover, the nuclei count in test [2] worked out at 99.5%; in test [3] it was 140%. Also, in test [4], the fluorescence slope is -0.108 (inactive). Further, in test [5], the NADPH fluorescence slope was -3.8e-05 (inactive). Further, the slope in test [6] was 0.00509 (inactive).

Turning to `CCc1nnc(NC(=O)c2ccc(COc3ccccc3)o2)s1`, in test [1], the cell count came to 736. For the same molecule, the inhibition in test [1] was -49% (inactive); in test [3] it was -18.9% (inactive); in test [7], -7.49% (inactive); in test [8], 3.46% (inactive). Further, the inhibition of aggregation in test [2] was -1.8% (inactive). Moreover, the nuclei count stood at 101% in test [2] and 102% in test [3]. Also, the fluorescence slope in test [4] is -0.519 (inactive). The NADPH fluorescence slope in test [5] is -2.5e-05 (inactive). In addition, in test [6], the slope was 0.00512 (inactive).

As for `Cc1cccc(-c2c3c(=O)n(C)c(=O)n(C)c3cn2-c2ccc(O)cc2)c1`, in test [1], the cell count worked out at 363. For the same molecule, the inhibition in test [1] was -2.8% (inactive); in test [3], -49.7% (inactive); in test [7], 6.51% (inactive); in test [8], 17.1% (inactive). The inhibition of aggregation in test [2] is 30.8% (inactive). Moreover, the figures for the nuclei count in test [2] and in test [3] were 90.3% and 98.7%, respectively. Further, the fluorescence slope in test [4] is -0.579 (inactive). Moreover, the NADPH fluorescence slope in test [5] was -2.6e-05 (inactive). The slope in test [6] was 0.00566 (inactive).

Turning to `CCN(c1cccc(C(F)(F)F)c1)S(=O)(=O)c1ccc2c(c1)CCN2C(=O)C1CC1`, the cell count in test [1] was determined as 495. Moreover, the inhibition was 2.7% (inactive) in test [1], -51.5% (inactive) in test [3], -11.8% (inactive) in test [7] and -25.9% (inactive) in test [8]. Moreover, in test [2], the inhibition of aggregation was 3.1% (inactive). Besides, the nuclei count in test [2] came to 97.3%; in test [3] it was 104%. Besides, the fluorescence slope in test [4] is -0.405 (inactive). The NADPH fluorescence slope in test [5] was -4.7e-05 (inactive). Further, in test [6], the slope was 0.00287 (inactive).

With `CCCCC(O)(C(NC=O)C(=O)OC)C(F)(F)F` (centres undefined), the cell count in test [1] turned out to be 703. The inhibition is -10.7% (inactive) in test [1], -10.7% (inactive) in test [3], 22% (inactive) in test [7] and 16% (inactive) in test [8]. Besides, the inhibition of aggregation in test [2] is 12.7% (inactive). In addition, the nuclei count in test [2] was found to be 67.6%; in test [3], 113%. Moreover, in test [4], the fluorescence slope was -0.489 (inactive). For the same molecule, the NADPH fluorescence slope in test [5] was 9.5e-07 (inactive). Moreover, the slope in test [6] is 0.00464 (inactive).

As to `COc1cc(C(=O)Nc2cc(C)ccn2)cc(OC)c1OC`, in test [1], the cell count was determined as 298. The inhibition in test [1] was -1.9% (inactive); in test [3] it was -87% (inactive); in test [7] it was -4.57% (inactive); in test [8] it was 7.2% (inactive). The inhibition of aggregation in test [2] is 4.3% (inactive). In addition, the results for the nuclei count in test [2] and in test [3] were 98.4% and 113%, respectively. Also, the fluorescence slope in test [4] was -0.472 (inactive). The NADPH fluorescence slope in test [5] is 3.1e-06 (inactive). Further, the slope in test [6] was 0.00568 (inactive).

Consider `O=C(CSc1nnc(CNC(=O)c2cccs2)o1)NC1CCCC1`, for which the cell count in test [1] amounted to 613. The inhibition in test [1] was -14.4% (inactive); in test [3] it was -2.3% (inactive); in test [7], 16.7% (inactive); in test [8], 12.5% (inactive). The inhibition of aggregation in test [2] was 10.3% (inactive). Further, the nuclei count in test [2] was determined as 93.1%; in test [3] it was 123%. In test [4], the fluorescence slope was -0.318 (inactive). The NADPH fluorescence slope in test [5] is -5e-05 (inactive). In addition, the slope in test [6] is 0.00569 (inactive).
